According to PubChem BioAssay AID2284151 (EPA ToxCast):
Inconclusive results are not listed. Calls of active or inactive are those of the source. Rule for the calls: active = hit-call score of the fitted dose curve at least 0.9, where 1 is the maximum; inactive = score below 0.9.

biological target: human Cholecystokinin Receptor CCK2 (CCKB) Agonism, CCKBR (gene 887) (UniProt P32239); assay: ERF_FR_GPCR_hCCKBR: Eurofins (ERF) G Protein-Coupled Receptor (GPCR) Radioligand Binding LeadHunter Assay for human Cholecystokinin Receptor CCK2 (CCKB) Agonism
Method: ERF_FR_GPCR_hCCKBR is a biochemical, single-readout assay that uses extracted gene-proteins in a cell-free assay. Measurements were taken 1 hour after chemical dosing in a 96-well plate. See CCK2 (CCKB) Human Cholecystokinin GPCR Binding (Agonist Radioligand) Assay, Cerep.ERF_FR_GPCR_hCCKBR is an assay component calculated from the ERF_FR_GPCR_hCCKBR assay. It is designed to measure radioligand binding using a type of binding reporter as detected by scintillation counting with radiometry technology.Data from the assay component ERF_FR_GPCR_hCCKBR was analyzed at the assay endpoint, ERF_FR_GPCR_hCCKBR, in the positive analysis fitting direction relative to DMSO as the negative control and baseline of activity. Using a type of binding reporter, […] activity can be used to understand changes in binding as they relate to gene CCKBR. To generalize the intended target to other relatable targets, this assay endpoint is annotated to the gpcr intended target family, where the subfamily is cholecystokinin.
Human cells are incubated for 60 minutes at room temprature with [125I]CCK-8s ligand (0.08 nM) and CCK-8s as control inhibitor.Test Sample Requirements: Minimum for 1) Screen: 60 ul of 10 mM stock -OR- 1 mg (pre-weighed) for 10 uM final testing. 2) Dose Response: 90 ul of 10 mM stock -OR- 1 mg (pre-weighed) for a top concentration at 10 uM.

Sequence of human Cholecystokinin Receptor CCK2 (CCKB) Agonism, CCKBR (gene 887) (P32239 whole entry, looked up): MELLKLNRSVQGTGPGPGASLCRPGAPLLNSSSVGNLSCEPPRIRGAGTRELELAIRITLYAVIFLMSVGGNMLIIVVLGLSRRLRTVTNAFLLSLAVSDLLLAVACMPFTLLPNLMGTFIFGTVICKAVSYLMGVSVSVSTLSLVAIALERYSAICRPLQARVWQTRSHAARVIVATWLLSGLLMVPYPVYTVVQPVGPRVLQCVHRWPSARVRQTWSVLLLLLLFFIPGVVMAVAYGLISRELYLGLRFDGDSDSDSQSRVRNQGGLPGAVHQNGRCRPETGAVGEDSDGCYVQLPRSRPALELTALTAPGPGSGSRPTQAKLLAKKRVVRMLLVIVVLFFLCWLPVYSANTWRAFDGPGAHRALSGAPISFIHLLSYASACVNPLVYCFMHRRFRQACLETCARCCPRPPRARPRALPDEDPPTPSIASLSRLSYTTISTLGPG

Compound | AC50
O=C(/C=C/c1ccc(O)cc1)CC(=O)/C=C/c1ccc(O)cc1 | 3.43 µM (active)
